Compound activity (PubChem BioAssay)
Compounds with a hit are over-represented: about 3.6% of the library has one in this group of screens.
Rango complex inh: inhibitors of Rango-importin beta complex formation; Rango CFP/YFP FRET sensor + importin beta, 45 min; Potency, µM (titrated, usually from 92.2 µM); 0.031% of 340,000 active; AID 540263; calls by dose curve; also: nearly all actives have a fitted effect of over 15% in size
Target sequence (Q14974 whole entry, looked up): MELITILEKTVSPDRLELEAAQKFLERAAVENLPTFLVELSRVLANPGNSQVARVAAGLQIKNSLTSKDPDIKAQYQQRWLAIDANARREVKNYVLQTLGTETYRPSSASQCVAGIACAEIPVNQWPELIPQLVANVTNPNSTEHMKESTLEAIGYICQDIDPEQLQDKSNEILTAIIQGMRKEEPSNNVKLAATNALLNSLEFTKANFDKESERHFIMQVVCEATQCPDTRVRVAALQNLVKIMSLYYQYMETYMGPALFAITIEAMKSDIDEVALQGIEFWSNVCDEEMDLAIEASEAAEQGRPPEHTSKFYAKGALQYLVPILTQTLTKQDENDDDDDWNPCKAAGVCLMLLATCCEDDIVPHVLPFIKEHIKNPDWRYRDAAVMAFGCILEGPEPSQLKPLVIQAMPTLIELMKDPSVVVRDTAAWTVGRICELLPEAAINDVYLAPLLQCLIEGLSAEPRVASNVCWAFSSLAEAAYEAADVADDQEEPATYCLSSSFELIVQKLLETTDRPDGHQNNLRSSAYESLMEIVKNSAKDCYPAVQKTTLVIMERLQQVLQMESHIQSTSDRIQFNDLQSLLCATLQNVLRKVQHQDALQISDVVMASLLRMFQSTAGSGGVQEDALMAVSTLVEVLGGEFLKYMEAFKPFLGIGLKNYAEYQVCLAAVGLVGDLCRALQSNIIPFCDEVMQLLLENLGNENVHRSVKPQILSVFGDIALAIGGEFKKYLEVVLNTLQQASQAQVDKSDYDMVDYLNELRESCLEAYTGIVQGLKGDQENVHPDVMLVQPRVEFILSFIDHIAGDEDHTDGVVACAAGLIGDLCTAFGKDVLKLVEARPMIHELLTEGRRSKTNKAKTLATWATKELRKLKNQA
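Inhibition scored from the CFP 486 nm/YFP 530 nm FRET ratio 45 min after adding 0.125 microM importin beta to 50 nM Rango biosensor preincubated 5 min with compound (room temperature, PBS with DTT, Tween-20, BSA). No-importin wells as positive control.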
Rango release inh: inhibitors of RanGTP-induced Rango-importin beta complex dissociation. 0.071% of 340,000 active. Biochemical FRET Rango-importin beta, RanGTP-induced dissociation. Potency, µM (top dose mostly 46.1 µM). O95149+P62826; calls by dose curve; also: nearly all actives have a fitted effect of over 45% in size
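FRET read at 45 min, room temperature: inhibitors block the CFP/YFP signal rise when RanGTP (0.6 uM Ran, 2 mM GTP, 0.2 uM RCC1) frees Rango (0.1 uM) from importin beta (0.25 uM). Pre-read after 5 min compound exposure flags interference.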
GCN5L2 inh: GCN5L2 (KAT2A) acetyltransferase inhibition | GCN5L2 HAT assay, ThioGlo1 CoA-SH fluorescence | Potency, µM (doses to about 58.9 µM), hits mostly inhibitors | 0.21% of 390,000 active | AID 504327
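Titration-based screen in which CoA formation is detected via maleimide probe ThioGlo1 (50uM) turning fluorescent on thiol reaction; substrates H3(1-25) 75uM and acetyl-CoA 70uM, GCN5L2 20nM, 20 min incubation at room temperature.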
PLK1 PBD block: inhibitors of human PLK1 polo-box domain binding; Plk1 PBD binding of FITC phosphopeptide, fluorescence polarization; Potency, µM, actives largely listed as inhibitors; 2.8% of 360,000 active; AID 720504; also: series mostly up to about 57 µM; nearly all actives have a fitted effect of over 65% in size
VDR inh: blocks the human vitamin D receptor; P11473; AID 504847; VDR-SRC2-3 peptide fluorescence polarization, 2 h; 0.93% of 400,000 active; Potency, µM, actives largely listed as inhibitors
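FP read-out; VDR + SRC2-3 coactivator peptide; 23 nl compound by pintool; 2 h RT incubation; reagents held at 4 deg C, protected from light.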
PI5P4Ka inh: inhibitors of human PI5P4K alpha; P48426; PI5P4Kalpha enzyme, ADP-Glo luminescence, 60 min; stronger effect = lower value; max response, %; 1.2% of 330,000 active; active = max response of -50% or lower; inconclusive = between -30% and -50%; inactive = -30% or higher; also: value at the top dose of about 77 µM
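Reactions run in 0.038 M HEPES pH 7.4, 0.28 mM EGTA, 0.1% CHAPS and 5% DMSO, with PI5P4Kalpha, substrate, compound and 5 microM ATP final, one hour at room temperature. Readout is ADP-Glo luminescence.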
VDR inh confirm: confirmation of human vitamin D receptor inhibitors | shares compounds with VDR inh | VDR-coactivator inhibition assay, qHTS confirmation | Potency, µM, usual class: inhibitors | 89% of 840 active
VDR FP: VDR (human) coactivator binding inhibition, fluorescein polarization. shares compounds with VDR inh. VDR-coactivator binding, fluorescein fluorescence polarization. Potency, µM (doses to about 57.1 µM), usual class: inhibitors. 48% of 840 active. AID 602200
VDR bla: confirmation of human vitamin D receptor inhibitors in reporter cells. shares compounds with VDR inh. VDR beta-lactamase reporter cells, FRET ratio; cells co-treated with VDR agonist LG190178. Potency, µM (series often up to 46.1 µM), most hits filed as inhibitors. 23% of 840 active
VDR viability: counter-screen for vitamin D receptor inhibitors: cytotoxicity. cytotoxicity counter-screen, cell viability, qHTS. Potency, µM (doses to about 48.3 µM), usual class: cytotoxic. shares compounds with VDR inh. 18% of 840 active; also: nearly all actives have a fitted effect of over 75% in size
Each line names hits and unclear results; the compound was inactive in the other large screens (follow-up assays come after a bar, where shown); ! = a repeat was not active. Unless noted, calls follow the shape of the dose curve; as a rule, active = well fitted curve in the direction sought with a large enough effect; inconclusive = small, poorly fitted or top-dose-only effect, or another doubt; inactive = no such curve, though single readings can be large; an effect the other way counts as inactive or inconclusive.

COc1ccc(-c2c[n+]3c(n2-c2ccc(C)cc2)CCCCC3)cc1	none
CN(CP(=O)(O)C(O)c1ccccc1)S(C)(=O)=O (stereo not drawn)	none
COc1ccc(C)cc1N1C(=N)/C(=C2/Nc3ccccc3S2)C(c2ccccc2)C1=O (stereo not drawn)	PLK1 PBD block inconclusive, VDR inh inconclusive | VDR inh confirm 10 | VDR FP 8.91µM | VDR bla inactive | VDR viability inactive
O=[N+]([O-])c1c(Nc2ccccc2O)cc(Cl)c2nonc12	PLK1 PBD block 3µM, VDR inh 45µM, PI5P4Ka inh inconclusive | VDR inh confirm 4.2 | VDR FP inconclusive | VDR bla 4.6µM | VDR viability 13µM
COc1ccc2nc(S(=O)Cc3ncc(C)c(OC)c3C)[nH]c2c1 (stereo not drawn)	GCN5L2 inh inconclusive, PLK1 PBD block 23.8µM, VDR inh 89.1µM!, PI5P4Ka inh inconclusive | VDR inh confirm 2.67 | VDR FP inconclusive | VDR bla inactive | VDR viability inactive
COc1cc(OC)c(NC(=O)c2cc(C(C)=O)n3ccccc23)cc1Cl	none (no result: Rango complex inh, Rango release inh, PLK1 PBD block, PI5P4Ka inh)
COc1cc(OC)c(C=Cc2ccncn2)c(OC)c1	none (no result: Rango complex inh, Rango release inh, GCN5L2 inh, VDR inh)
CCOc1ccc(C(=O)CCN2CCCCCC2)cc1	PLK1 PBD block 11µM, VDR inh 25µM | VDR inh confirm 27 | VDR FP inconclusive | VDR bla inconclusive | VDR viability inconclusive
COC(=O)CCC(=O)OC1(C)C(=O)C2=CN(CCN3CCOCC3)C(c3ccc(OC)cc3)=CC2=C(Br)C1=O (stereo not drawn)	none (no result: Rango complex inh, Rango release inh, PLK1 PBD block, VDR inh, PI5P4Ka inh)
CCOCCCNC(=O)Nc1cc(C(=O)NCc2ccc(C(C)C)cc2)ccc1N1CCCC1	none (no result: Rango complex inh, Rango release inh, PLK1 PBD block, PI5P4Ka inh)
O=C(O)c1ccc(/C=C2\COc3ccccc3C2=O)cc1	VDR inh 20µM | VDR inh confirm 21 | VDR FP 22µM | VDR bla inconclusive | VDR viability inconclusive
COc1ccc(OC)c(N=C2C(=O)Nc3ccccc32)c1	none (no result: PI5P4Ka inh)
COc1cccc(CNC(=O)CSC2=Nc3ccccc3N=C(c3ccc(F)cc3)C2)c1	none (no result: Rango complex inh, Rango release inh, PLK1 PBD block, PI5P4Ka inh)
CC[C@]1(O)C[C@H]2CN(CCc3c([nH]c4ccccc34)[C@@](C(=O)OC)(c3cc4c(cc3OC)N(C=O)[C@H]3[C@@](O)(C(=O)OC)[C@H](OC(C)=O)[C@]5(CC)C=CCN6CC[C@]43[C@@H]65)C2)C1	none (no result: Rango complex inh, Rango release inh, PLK1 PBD block, PI5P4Ka inh)
CN(Cc1ccccc1)C(=O)c1ccc(CSc2nc3cccnc3n2Cc2ccccc2F)cc1	none (no result: Rango complex inh, Rango release inh, PLK1 PBD block, PI5P4Ka inh)
COc1ccc(/C=C2\C(=O)N(c3c(Cl)cc(Cl)cc3Cl)N=C2NC(=O)c2cccc([N+](=O)[O-])c2)cc1	Rango complex inh inconclusive, GCN5L2 inh inconclusive, PLK1 PBD block 0.752µM, VDR inh inconclusive | VDR inh confirm 2.82 | VDR FP 1.26µM | VDR bla inconclusive | VDR viability inactive
O=C(/C=C/c1cccnc1)c1ccc(F)c(F)c1	VDR inh 45µM | VDR inh confirm inconclusive | VDR FP 8.9µM | VDR bla inconclusive | VDR viability inconclusive
O=C(/C=C/c1cccc([N+](=O)[O-])c1)c1ccc2c(c1)OCCO2	VDR inh inconclusive | VDR inh confirm 12.6 | VDR FP 12.6µM | VDR bla inconclusive | VDR viability inconclusive
CN(C)c1ccc(-c2cc(C3C4C=CCCC4(C)C(=O)N3Cc3ccccc3)ccc2F)cc1 (stereo not drawn)	none (no result: Rango complex inh, Rango release inh, GCN5L2 inh, PLK1 PBD block, PI5P4Ka inh)
CC1=C(C(=O)Nc2ccccc2C)C(c2cccs2)n2nc(SCc3ccccc3)nc2N1 (stereo not drawn)	none (no result: Rango complex inh, Rango release inh, PLK1 PBD block, PI5P4Ka inh)
Cc1ccc(Cl)cc1NC(=O)c1oc2ccc(S(=O)(=O)N(C)C3CCCCC3)cc2c1C	none (no result: Rango complex inh, Rango release inh, PLK1 PBD block, PI5P4Ka inh)
Cc1ccc(-c2nn(-c3ccccc3)cc2C=C2C(=O)CC(C)(C)CC2=O)cc1	PLK1 PBD block 0.67µM, VDR inh 25µM | VDR inh confirm inconclusive | VDR FP 3.5µM | VDR bla inactive | VDR viability inactive
Cc1cccc2c1c1ccc3c(c1n2C)C(=O)C=CC3=O	Rango complex inh inconclusive, PLK1 PBD block inconclusive, VDR inh 22µM, PI5P4Ka inh -73 | VDR inh confirm 9.5 | VDR FP 13µM | VDR bla 7.3µM | VDR viability 8.9µM
CCN(CC)S(=O)(=O)c1cccc(C(=O)N2CC(O)CC2C(=O)O)c1 (stereo not drawn)	none
COc1cc(/C=C2/N=C(C3CCCCC3)OC2=O)cc(OC)c1OC	VDR inh 40µM | VDR inh confirm 17 | VDR FP 14µM | VDR bla inactive | VDR viability inactive
COC(=O)[C@@H]1[C@@H](C#N)C2(c3ccccc3-c3ccccc32)N(c2ccc(Cl)cc2)N1C#N	PLK1 PBD block inconclusive, VDR inh 25.1µM | VDR inh confirm 23.8 | VDR FP inconclusive | VDR bla inconclusive | VDR viability inconclusive
CC(C)OC(=O)c1c(NC(=O)C2c3ccccc3Oc3ccccc32)sc2c1CCCC2	none (no result: Rango complex inh, Rango release inh, PLK1 PBD block, PI5P4Ka inh)
O=C1Nc2ccc(Br)cc2C1=Nc1cccnc1	PLK1 PBD block inconclusive, VDR inh 25µM | VDR inh confirm 9.5 | VDR FP inactive | VDR bla inactive | VDR viability inconclusive
Cc1ccc(S(=O)(=O)Nc2nsc(N)n2)cc1	VDR inh 7.08µM | VDR inh confirm 5.32 | VDR FP inconclusive | VDR bla inactive | VDR viability inactive
O=C(/C=C/c1ccc([N+](=O)[O-])cc1)c1cccnc1	PLK1 PBD block inconclusive, VDR inh 56µM | VDR inh confirm 24 | VDR FP 8.9µM | VDR bla inactive | VDR viability inconclusive
CC(C)c1ccc(NC(=O)Cn2nnc(C(=O)NCc3ccc(Cl)cc3)c2N)cc1	none (no result: Rango complex inh, Rango release inh, PLK1 PBD block, PI5P4Ka inh)
CCN(CC)S(=O)(=O)c1cc(NC(=O)c2ccc3c(c2)NC(=O)C(C)S3)ccc1C (stereo not drawn)	PLK1 PBD block 8.4µM, VDR inh 79µM, PI5P4Ka inh inconclusive | VDR inh confirm 21 | VDR FP inconclusive | VDR bla inconclusive | VDR viability inconclusive
CCOC(=O)c1ccc(N2C(=O)c3[nH]nc(-c4ccc(OC)cc4)c3C2c2ccc(C)cc2)cc1 (stereo not drawn)	none (no result: Rango complex inh, Rango release inh, PLK1 PBD block, PI5P4Ka inh)
CCC(=O)Nc1cc(Cl)ccc1C(=O)O	none
CCCCn1c(NC(=O)c2ccco2)c(S(=O)(=O)c2ccc(C)cc2)c2nc3ccccc3nc21	Rango complex inh inconclusive, Rango release inh inconclusive, PLK1 PBD block inconclusive, VDR inh inconclusive
O=C(/C=C/c1ccccc1)c1ccccc1	VDR inh 18µM | VDR inh confirm 16 | VDR FP 11µM | VDR bla 26µM | VDR viability inconclusive
CC(=O)Oc1ccc(N(C(C)=O)S(=O)(=O)c2ccc(C)cc2C)c2ccccc12	none
